Data: PubChem BioAssay (NCI)
About 83,000 compounds went through this panel and 20% of them were active in at least one assay; those are over-represented in the sample as a whole.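 A percent growth of 40 corresponds to 60% growth inhibition; 0 means no net growth; -100 means all cells died. Active threshold: below 10.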 Unmarked numbers belong to inactive results. Calls of active or inactive are those of the source.

System: LOX IMVI melanoma
Test: NCI-60 one-dose screen, 48 h (100 = growth as untreated, 0 = no growth, -100 = all killed)
Conditions: 10 µM unless noted
Procedure: Growth inhibition of the LOX IMVI human tumor cell line is measured as a screen for anti-cancer activity. Cells are grown in 96 well plates and exposed to the test compound for 48 hours. Compounds are tested at a single concentration, which is 10^-5 M for most compounds. The reported endpoint is percent growth (GI% or GIPRCNT), where numbers from 0 - 100% represent growth inhibition, and numbers from -100% - 0 represent cell death. For example, a value of 40 represents 60% growth inhibition. A value of 0 means no net growth occurred over the course of the experiment. A value of -40 indicates 40% of cells at the beginning of the experiment died by the end of the experiment. A value of -100 means all cells are dead at the end of the experiment.
NCI-60 Human Tumor Cell Lines Screen was performed using the standard one-dose NCI protocol, which is described in more detail at https://dtp.cancer.gov/discovery_development/nci-60/default.htm.
Compounds with GIPRCNT values below 10 were considered active. Activity score was based on GIPRCNT using the following formula: […]
Score is 0 for GIPRCNT values of 100 or above, 50 for GIPRCNT values of 0, and 100 for GIPRCNT values of -100.

Question: How did the growth turn out when O=C(NCCN1CCCC1)c1ccc(-c2nc3ccc4[nH]ncc4c3c3c2CCCC3)cc1 was run?
Answer: Its growth is -89.6% (active).

Question: Which growth does the source give for COc1cc2nc(Cl)nc(Nc3cccc(C4=Nc5c(N)nc(N)nc5NC(c5ccccc5)C4)c3)c2cc1OC (stereo not given) here?
Answer: The growth was 68%.

Question: For COc1cc2nc(Cl)nc(Nc3cccc(C4=Nc5c(N)nc(N)nc5NC(c5ccc6c(c5)OCO6)C4)c3)c2cc1OC (stereo not given), which growth is on record?
Answer: Its growth is 52.6%.

Question: For COc1ccc(-c2nc3cccc(O)c3c(=O)n2Cc2ccccc2)cc1COc1ccc(NC(C)=O)cc1, which growth is on record?
Answer: Its growth is 2.67% [3 µM] (active).

Question: Which growth does the source give for CCN(CC)c1ccc(NC2=C(Cl)C(=O)c3nc(C)ccc3C2=O)cc1 here?
Answer: The growth was -71.6% (active).

Question: How did the growth turn out when CC1(C)CC[C@]23CC[C@]4(C)[C@H](CC[C@@H]5[C@@]6(C)CCCN(CO)C(C)(C)[C@@H]6CC[C@]54C)[C@H]2[C@H]1OC3 was run?
Answer: Its growth is -80.9% (active).

Question: Which growth does the source give for Cc1noc(C)c1CSc1nc2ccccc2n1-c1ccccc1 here?
Answer: Its growth is 88.2%.

Question: For COc1ccc(S(=O)(=O)NCCCNc2nccc(-c3cn(C(C)(C)C)nc3-c3ccc(Cl)c(OC)c3)n2)cc1, which growth is on record?
Answer: The growth was 72.7%.

Question: Which growth does the source give for C=CCn1c(-c2nc3ccc(C(=C(C#N)C#N)c4ccccc4)cc3[nH]2)cc2cc(Br)ccc21 here?
Answer: Its growth is 36.4%.

Question: With Clc1cccc(/C=N/Nc2nc(N/N=C/c3cccc(Cl)c3Cl)nc(N3CCCCC3)n2)c1Cl as the compound, how does the growth read?
Answer: Its growth is 68.3%.

Question: For CCNC(=O)N1CCc2cc(OC)c(OCCc3ccc(OC)c(N)c3)cc2C1c1ccc(C)cc1C (stereo not given), which growth is on record?
Answer: Its growth is 6.47% (active).

Question: CC1(C)[C@@H](O)CC[C@]2(C)[C@H]3CC[C@@H]4[C@H]5[C@H](C(=O)/C=C\c6ccc([N+](=O)[O-])cc6)CC[C@]5(O)CC[C@@]4(C)[C@]3(C)CC[C@@H]12 was tested. Which growth did it give?
Answer: The growth was -7.58% (active).

Question: Which growth does the source give for Cc1occc1-c1nc2s/c(=C/c3ccc(-c4cc(C(F)(F)F)ccc4Cl)o3)c(=O)n2n1 here?
Answer: The growth was 101%.

Question: For Cc1ccc(-c2cc3nc(C(Cl)Cl)nc(C)n3n2)cc1, which growth is on record?
Answer: Its growth is 96.8%.

Question: With CCNC(=O)N1CCc2cc(OC)c(OCCc3ccc(OC)c(N)c3)cc2C1c1cc(C)c(C)cc1C (stereo not given) as the compound, how does the growth read?
Answer: Its growth is 7.03% (active).

Question: Which growth does the source give for Cc1cc(-c2ccc(Cl)cc2)n(Cc2nnc(SCC(=O)Nc3ccc(S(N)(=O)=O)cc3)n2C2CCCCC2)n1 here?
Answer: Its growth is 101%.

Question: CC/C(=C/c1c(O)cccc1OC)c1ccc2c(OC)cccc2[o+]1 was tested. Which growth did it give?
Answer: Its growth is 95%.

Question: With COC(=O)c1[nH]nc2c1C1(C(=O)N(C)c3ccccc31)C(C#N)=C(N)O2 (stereo not given) as the compound, how does the growth read?
Answer: Its growth is 97%.

Question: Which growth does the source give for CN1CCN(Cc2ccc(NC(=O)c3cncc(C#Cc4cnc5ccc(NCCCO)nn45)c3)cc2C(F)(F)F)CC1 here?
Answer: Its growth is -86.3% (active).

Question: Which growth does the source give for O=C(CSc1nc2ccccc2c(=O)n1-c1ccccc1)Nc1cccc(C(=O)/C=C/c2ccccc2Cl)c1 here?
Answer: The growth was 103%.

Question: With C#CC(=O)N(c1ccc(OC)cc1OC)C(C(=O)NCC(=O)OCC)c1cccs1 (stereo not given) as the compound, how does the growth read?
Answer: The growth was -78.8% (active).

Question: CCCCCc1ccc(S(=O)(=O)Nc2cccc(-c3csc(NC(=O)CNCCN(C)C)n3)c2)cc1 was tested. Which growth did it give?
Answer: Its growth is 33.2%.

Question: Which growth does the source give for COc1cccc2c1CN(C(=O)c1ccc(O)c(C(=O)N3Cc4ccc(OCCC[P+](c5ccccc5)(c5ccccc5)c5ccccc5)cc4C3)c1)C2 here?
Answer: The growth was 42.7%.

Question: With O=C(CSc1nnc(-c2ccc3nc(-c4ccccc4)[nH]c3c2)o1)Nc1ccc(C(=O)/C=C/c2ccccc2)cc1 as the compound, how does the growth read?
Answer: The growth was 97.3%.

Question: How did the growth turn out when COc1cc(Cn2cc3c(c2)-c2onc(CN4CCOCC4)c2CC3)cc(OC)c1OC was run?
Answer: Its growth is 100%.

Question: For CCNC(=O)N1CCc2cc(OC)c(OCCc3ccc(OC)cc3)cc2C1c1ccc(Cl)cc1C (stereo not given), which growth is on record?
Answer: Its growth is 8.72% (active).

Question: With C[C@H]1c2[nH]c3ccccc3c2C[C@H]2C(=O)N(CCCCCCC(=O)NO)CC(=O)N21 as the compound, how does the growth read?
Answer: Its growth is -8.74% (active).

Question: How did the growth turn out when C=C(C)[C@@H]1CC[C@]2(COP(=O)(OCC)OCC)CC[C@]3(C)[C@H](CC[C@@H]4[C@@]5(C)CCCNC(C)(C)[C@@H]5CC[C@]43C)[C@@H]12 was run?
Answer: Its growth is -87.9% (active).

Question: For Nc1cc(F)ccc1NC(=O)c1ccc(NC(=O)C/C=C/c2cccnc2)cc1, which growth is on record?
Answer: Its growth is 39.7%.

Question: With Cc1ccc(S(=O)(=O)N(CC[C@@H]2C[C@H]2c2cc3ccccc3o2)S(=O)(=O)c2ccc(C)cc2)cc1 as the compound, how does the growth read?
Answer: The growth was 95.1%.

Question: Which growth does the source give for COc1ccc([C@H]2[C@H](O)C(=O)N2c2cc(OC)c(OC)c(OC)c2)cc1F here?
Answer: The growth was -6.07% (active).

Question: COc1ccc(CCN2C(=O)CSC2=S)cc1 was tested. Which growth did it give?
Answer: Its growth is 30.3%.

Question: How did the growth turn out when C=C1CC[C@@H]2[C@](C)(CO)[C@H](O)CC[C@@]2(C)[C@@H]1C/C(O)=C1\CCOC1=O was run?
Answer: The growth was 72.9%.

Question: COc1cc(C2N=C(NNc3ccccc3)NC(C)=C2C(C)=O)ccc1O (stereo not given) was tested. Which growth did it give?
Answer: The growth was 66.3%.

Question: For Cc1nn(-c2ccccc2)c2ncnc(N/N=C/c3ccccc3O)c12, which growth is on record?
Answer: Its growth is 2.3% (active).

Question: CC1(C)CC[C@]2(C(=O)O)CC[C@]3(C)C(=CC[C@@H]4[C@@]5(C)CC/C(=N\OCCC#N)C(C)(C)[C@@H]5CC[C@]43C)[C@@H]2C1 was tested. Which growth did it give?
Answer: Its growth is 91.8%.

Question: NS(=O)(=O)c1ccc(Nc2nc(SCc3ccccc3)nc3ccccc23)cc1 was tested. Which growth did it give?
Answer: The growth was 52.3%.

Question: COc1ccc(-c2nc3cc(Cl)c(Cl)cc3n2CC(=O)N=Nc2c(O)[nH]c3ccc(OC)cc23)cc1 was tested. Which growth did it give?
Answer: The growth was 7.13% (active).

Question: Which growth does the source give for Nc1nc(-c2cccc([N+](=O)[O-])c2)c(N=Nc2cccc([N+](=O)[O-])c2)s1 here?
Answer: Its growth is 13.4%.

Question: For COc1c(N2CC3CCCNC3C2)c(F)cc2c(=O)c(C(=O)N/N=C/c3ccc(Br)cc3)cn(C3CC3)c12 (stereo not given), which growth is on record?
Answer: Its growth is -73.5% (active).
